This test has as its target Histone deacetylase 2 (Homo sapiens) (UniProt Q92769). The test is described as follows: HDAC2 enzyme inhibition, profiling panel, selectivity assay for E-cadherin restoration project, biochemical, HDAC isoform panel (AID 651926). Particulars: recombinant HDAC2, fluorogenic peptide deacetylation; series mostly up to 10 µM.

Activity calls are given as the source filed them. The rule behind the calls is not given here.

Histone deacetylase 2 (Homo sapiens), sequence (Q92769 whole entry, looked up, canonical isoform): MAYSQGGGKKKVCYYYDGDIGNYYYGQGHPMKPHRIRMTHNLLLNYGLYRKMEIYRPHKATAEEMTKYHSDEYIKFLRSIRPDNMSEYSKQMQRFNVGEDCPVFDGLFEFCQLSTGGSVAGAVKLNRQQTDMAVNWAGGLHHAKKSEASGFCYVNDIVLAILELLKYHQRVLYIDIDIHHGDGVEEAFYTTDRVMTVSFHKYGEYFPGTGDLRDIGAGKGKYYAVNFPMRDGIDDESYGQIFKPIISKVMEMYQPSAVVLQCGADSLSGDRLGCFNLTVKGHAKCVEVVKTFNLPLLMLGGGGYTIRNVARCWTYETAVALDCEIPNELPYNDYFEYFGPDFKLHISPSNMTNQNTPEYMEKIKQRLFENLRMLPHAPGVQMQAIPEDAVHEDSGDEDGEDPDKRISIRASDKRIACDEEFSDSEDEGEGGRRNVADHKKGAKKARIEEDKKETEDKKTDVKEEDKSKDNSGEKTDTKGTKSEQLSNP

Regarding `O=C(NCCCNC(=O)c1ccc[nH]c1=O)c1cc(-c2ccccc2)on1`, the result was inactive.

For the origin of these results see PubChem BioAssay AID651926 (Vanderbilt Specialized Chemistry Center, 2012).
